These results are taken from PubChem BioAssay (NCI).

The panel holds about 83,000 compounds, 20% with a hit somewhere; the sample as a whole holds those more often.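 Results are percent growth after 48 hours of single-concentration exposure. 100 means growth as in untreated cells, lower positive values show inhibition; negative values down to -100 show cell death.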 Activity calls are given as the source filed them.

This assay concerns SK-OV-3 ovarian. Put plainly: NCI-60 one-dose screen, 48 h (100 = growth as untreated, 0 = no growth, -100 = all killed). To be noted: 10 µM unless noted. Here is the method: Growth inhibition of the SK-OV-3 human tumor cell line is measured as a screen for anti-cancer activity. Cells are grown in 96 well plates and exposed to the test compound for 48 hours. Compounds are tested at a single concentration, which is 10^-5 M for most compounds. The reported endpoint is percent growth (GI% or GIPRCNT), where numbers from 0 - 100% represent growth inhibition, and numbers from -100% - 0 represent cell death. For example, a value of 40 represents 60% growth inhibition. A value of 0 means no net growth occurred over the course of the experiment. A value of -40 indicates 40% of cells at the beginning of the experiment died by the end of the experiment. A value of -100 means all cells are dead at the end of the experiment.
NCI-60 Human Tumor Cell Lines Screen was performed using the standard one-dose NCI protocol, which is described in more detail at https://dtp.cancer.gov/discovery_development/nci-60/default.htm.
Compounds with GIPRCNT values below 10 were considered active. Activity score was based on GIPRCNT using the following formula: […]
Score is 0 for GIPRCNT values of 100 or above, 50 for GIPRCNT values of 0, and 100 for GIPRCNT values of -100.
With `CCc1ccc(C2=C/C(=C/c3ccc(Cl)cc3)C(=O)N2CCc2ccc(S(N)(=O)=O)cc2)cc1`, the growth was 46% (inactive). Then `C[C@@H]1CC2C3C[C@H](F)C4=CC(=O)C=C[C@]4(C)[C@@]3(F)[C@@H](O)C[C@]2(C)[C@@]1(O)C(=O)CO` (stereo not given in full), with 65.6% (inactive). Regarding `COc1ccc2c(c1)C(=O)/C(=C/c1cccc(OCC(=O)c3ccccc3)c1)O2`, the growth is 121% (inactive). Take `Cc1ccc2oc(=O)cc(C3C(C#N)=C(N)Oc4c3ccc3ccccc43)c2c1` (stereo not given): the growth was 88.1% (inactive). To `COc1ccc(/C=C2/C(=O)Nc3cc(Cl)c(-c4csc(N)n4)cc32)cc1` belongs 48.5% (inactive). Then `O=C(Nc1ccc(-n2ccc3c(NC(=O)c4ccccc4)ncnc32)cc1)Nc1ccc(Cl)c(Cl)c1`, with 67.9% (inactive).

`CCOc1ccc(NC(=O)Nc2cc(C(C)C)ccc2C)cc1`: the growth is 93.4% (inactive). Then `CCCCCC/C=N/Nc1ccc([N+](=O)[O-])cn1`, with 81.1% (inactive); and `CCCN1C(=O)CSC1=Nc1ccc2cc3ccc(N=C4SCC(=O)N4CCC)cc3nc2c1`, with 74.5% (inactive). Then `CC1(C)N=C(N)N=C(N)N1c1ccc(OCC(=O)Nc2ccccc2)c(Cl)c1`, with 57.3% (inactive). To `CC1(C)Cc2c(Br)c(Br)c(Br)c(OCC(O)CN3CCN(c4ccccn4)CC3)c2O1` (stereo not given) belongs 102% (inactive); to `O=C1COc2ccccc2C(=O)N1CCCCNc1ccccc1`, 84.8% (inactive). For the molecule `Cc1cn([C@]2(CF)O[C@H](CO)C2C)c(=O)[nH]c1=O` (stereo not given in full), the growth is 122% (inactive).

For the molecule `O=C(O)c1ccc(-n2cc(/C=N/Nc3ccccc3F)c(-c3ccc(O)cc3)n2)cc1`, the growth is 102% (inactive).

Take `Cc1ccc(=O)n(-c2ccc(Br)cc2F)c1`: the growth is 90.4% (inactive).

With `COc1cc(/C=C/C(=O)N2CCC=CC2=O)cc(OC)c1OC`, the growth is 105% (inactive). Then `COc1ccc(Cn2cc3c(c2-c2cc(OC)c(OC)c(OC)c2)CCc2c(CO)noc2-3)cc1`, with 39.9% (inactive); and `NCC(=O)NS(=O)(=O)OC[C@H]1O[C@@H](n2cnc3c(N)ncnc32)[C@H](O)[C@@H]1O`, with 6.28% (active); and `CCOc1ccccc1C(=O)N1CCN(c2cc(Cl)cc(Cl)c2)CC1`, with 25.8% (inactive). Take `COc1ccc(-c2c(C#N)cnc(N)c2-c2nc3cc(C)c(C)cc3[nH]2)cc1`: the growth was 46% (inactive). Regarding `C=C1C(=O)O[C@H]2[C@H]1CC/C(COC(=O)c1ccc(C#N)cc1)=C\CC[C@@]1(C)O[C@@H]21`, the growth is 106% (inactive). Then `O=S(=O)(O)c1ccc(F)cc1`, with 102% (inactive); and `CN(C)CC/C=C1\c2ccccc2Sc2ccc(Cl)cc21`, with 74.1% (inactive). Then `c1ccc2c(c1)Oc1cccnc1-n1nccc1-2`, with 104% (inactive). To `COc1cccc(/C=N/C(=S)NC2(C)C3CCC(C3)C2(C)C)c1O` (stereo not given) belongs 102% (inactive). For the molecule `CCNc1ncnc2n[nH]nc12`, the growth was 101% (inactive). To `CN(C)CCCOc1c(Br)cc(/C=C/C(=O)N(C)CCc2cc(Br)c(OCCCN(C)C)c(Br)c2)cc1Br` belongs 102% (inactive); to `CN[C@@H](CCCNC(N)=NC/C=C(/C)CCC=C(C)C)C(=O)N(C)[C@@H](CCCNC(N)=NCC=C(C)C)C(=O)N[C@H](C)[C@H](OS(=O)(=O)O)c1ccc(OS(=O)(=O)O)c(COS(=O)(=O)O)c1`, 110% (inactive). To `C=C1C(=O)O[C@H]2[C@H]1CC/C(COC(=O)c1cc(OC)c(OC)c(OC)c1)=C\CC[C@@]1(C)O[C@@H]21` belongs 97.6% (inactive); to `CCN(CC)CC(=O)Nc1c(C)cccc1C`, 109% (inactive); to `Cc1nc(N)nc(SCc2ccccc2)c1Br`, 84.2% (inactive). Then `CC1=C2C(=C[C@@](C)(CO)[C@@H]2OC(=O)N(C)CCN(C)C(=O)OC(C)(C)C)C(=O)[C@](C)(O)C12CC2`, with 35.3% (inactive); and `O=[N+]([O-])c1cccc2cc(S(=O)(=O)O)ccc12`, with 95.1% (inactive); and `O=c1c2ccccc2[nH]n1Cc1ccc2c(c1)OCO2`, with 112% (inactive).

For the molecule `COc1ccccc1N1CCN(CCCOc2ccc(OCCCN3CCN(c4ccccc4OC)CC3)c(C(=O)c3cc(OC)c(OC)c(OC)c3)c2)CC1`, the growth is 100% (inactive).

`O=C(N/N=C/c1ccccc1O)c1ccccc1O`: the growth is 47.7% (inactive). For `O=[N+]([O-])c1ccc(NS(=O)(=O)c2cc(Cl)ccc2Cl)c2ccccc12`, the growth is 59.6% (inactive). Then `Oc1ccc(Cl)cc1Sc1cc(Cl)ccc1O`, with 106% (inactive); and `CCN(CC)CCC(C(=O)O)(c1ccccc1)c1ccccc1`, with 92% (inactive).

For the molecule `CC(=O)O[C@@H]1[C@@H](OC(C)=O)[C@H](OC(C)=O)CO[C@H]1Nc1cccc2ccccc12`, the growth was 105% (inactive).
